Source: ChEMBL document CHEMBL4513216, “Probing the Open Global Health Chemical Diversity Library for Multistage-Active Starting Points for Next-Generation Antimalarials” (ACS Infect Dis, 2020)
Screen size: about 65,000 compounds; about 2,100 (3.2%) showed an effect of 50% or more. The median lay at about -52%. Only a selection was taken, and strong results are over-represented in it overall.

Each molecule was assayed on Plasmodium falciparum (assay: Screen against P. falciparum Asexual Blood Stage (ABS), at 5uM). Details: tested at 5 uM.
Format: functional, Dd2

Row | SMILES | INHIBITION [%]
1 | Cc1noc(C)c1CN1CCC2(CC1)CN(c1ccccn1)CCO2 | 30
2 | COCC(=O)N1CCC2(CCC2NS(=O)(=O)c2ccccc2)CC1 (centres undefined) | -23.9
3 | O=c1[nH]nc2c(N3CCOCC3)nccn12 | -25.9
4 | CCC1CN(C(=O)NCc2cccnc2-n2cccn2)CCO1 (centres undefined) | -88.4
5 | CC(CN1CCCCCC1)NCc1cc(-c2ccco2)on1 (centres undefined) | 18
6 | Cc1cnn(C2CCCN(C(=O)c3cn(-c4ccccc4)nn3)C2)c1 (centres undefined) | -119
7 | CCCc1cc(N2CCC(NCC3(O)CCCCC3)CC2)nc(C)n1 | 8.94
8 | CS(=O)(=O)N1CCN(C(=O)C2CSCCC(=O)N2)CC1 (centres undefined) | -38.6
9 | CC(C)n1ncc2c1NC(=O)CC21C(=O)Nc2c(Br)cc(Cl)cc21 (centres undefined) | -72.6
10 | NC(=O)CCC1CCCN(Cc2cnc(N3CCCCC3)nc2)C1 (centres undefined) | -84.4
11 | COc1cc(-c2cccc3c2OC(CN)C3)cc(OC)c1OC (centres undefined) | 46.9
12 | OC1CCN(c2ccnc(NCCc3ccccc3Cl)n2)CC1 | -50.8
13 | CCNC(=O)[C@@H]1C[C@@H](N)CN1Cc1ccc(Sc2ccc(C)cc2)o1 | 63.9
14 | CN(C)CCn1c(=O)n(C)c(=O)c2ccccc21 | -7.78
15 | CCN(Cc1ccccc1)C(=O)CCN1C[C@@H](C(=O)O)[C@H](C2CC2)C1 | -49.1
16 | COCCNc1nc(C2CCCC2)nc2c1CCNCC2 | 54.1
17 | CC1CN(Cc2nc(Cc3ccccc3F)no2)CCN1C (centres undefined) | -114
18 | Cc1cnn(C2CN(Cc3nnc(Cc4ccccc4)o3)C2)c1 | 51.8
19 | CC(C)NCC1OCCc2cn(C)nc21 (centres undefined) | -22.9
20 | COCCN(CC1CCCN(C2Cc3ccccc3C2)C1)C(=O)CSC (centres undefined) | 1.3
21 | COC(=O)CNC(=O)c1nc(-c2ccccc2OC)c2cnccn12 | -115
22 | CSCCc1ccc(NC(=O)NCc2ccnc(N(C)C)c2)cc1 | -46.2
23 | Cc1ccc(CN(C)CC2(O)CCCN(C)C2)o1 (centres undefined) | 54.2

Row | SMILES | INHIBITION [%]
24 | CC(C)N1CCC(CNC(=O)COc2ccc(F)cc2F)C1 (centres undefined) | 53.3
25 | O=C(O)c1cc(-c2ccn(CC3CC3)n2)n2ccccc12 | -74.2
26 | Cc1nc(-c2ccc(F)cc2)cc(C2CCNCC2)n1 | -33.4
27 | Cc1ncsc1C(=O)N1CCN(CCC(C)C)CC1 | -64.6
28 | Cc1nn(C)c(N(C)C)c1CNCc1ccc2c(c1)OCO2 | 35.3
29 | CC(C)CCN1CCc2[nH]nc(C(=O)N3CC=CC3)c2C1 | -95.1
30 | Cc1cc(C[C@@H]2CCC[C@H]2NCc2ccccc2C(F)(F)F)on1 | 15.6
31 | CC(C)(C)c1cc(CN2C[C@@H]3CC[C@H]2CN(Cc2cscn2)C3)n[nH]1 | 20.1
32 | Cc1cc(N2CCC(c3ncc[nH]3)CC2)c2ccccc2n1 | 62.6
33 | O=C(NCCN1CCC(c2cccs2)CC1)Nc1cccs1 | 64.2
34 | Cc1ccccc1C(=O)N1C[C@@H]2CCN(c3cccnc3)C[C@@H]2C1 | -45.5
35 | CCc1c(C)nc2cc(C3CCN(Cc4cccnc4)C3)nn2c1O (centres undefined) | -81.6
36 | O=C(c1cnco1)N1CCC(Cc2ccc3ncccc3c2)CC1 | 67.4
37 | CN1CCOC(CNCc2csc(C3CCCCC3)n2)C1 (centres undefined) | 58.6
38 | Cc1nn(C)c(Cl)c1C1CCCN1CC(=O)NCc1ccco1 (centres undefined) | -24.5
39 | Cc1nc(N2CCCC2)nc2c1CN(C(C)C)CC2 | -36.3
40 | Cc1ncnc2c1CCN(S(=O)(=O)C1CC1)CC2 | -47.1
41 | Nc1nccnc1CC1CCCN(Cc2ccnc3ccccc23)C1 (centres undefined) | -53.7
42 | CC(C)N(C)Cc1cn2c(n1)CN(C(=O)Cc1ccccc1)CC2 | -63.5
43 | CCN1CCN(C(=O)c2cc(NC(=O)c3ccccc3)n(C)n2)CC1 | -98
44 | CN1CCC(Cc2cncc(-c3ccccc3C(=O)O)n2)C1 (centres undefined) | -92
45 | Fc1cccc(OC2CCN(Cc3ncc[nH]3)CC2)c1 | 36.9
46 | c1ccc(Cc2nnc(CN3CCc4cncnc4C3)o2)cc1 | 63.6

Row | SMILES | INHIBITION [%]
47 | CCc1cc(NCCc2cccnc2)n2nc(C)c(C)c2n1 | -108.7
48 | COC(=O)[C@@H]1CCCN1C(=O)c1cn(C/C=C/c2ccccc2)nn1 | -29.2
49 | O=C(c1ccsc1)N1CCc2ncc(Cn3cncn3)n2CC1 | -17.9
50 | O=C1NCCCC12CCN(Cc1ccc(SC3CCCCC3)o1)C2 (centres undefined) | 56.4
51 | Cc1ccccc1-c1cncc(C2CCN(C)CC2)n1 | -69.9
52 | COCCN1CCC2(CC1)CC(NC(=O)C(C)C)c1ccccc1O2 (centres undefined) | -12.4
53 | c1ccc(CN2CCC3(COCc4cnc(NCC5CC5)nc43)C2)cc1 (centres undefined) | 50.2
54 | CCC(CO)N(Cc1ccc(C(=O)O)cc1)Cc1ccsc1 (centres undefined) | -74.7
55 | O=C(NCCCN1CCOCC1)C(OC1CCCC1)c1ccccc1 (centres undefined) | 53.1
56 | O=C(O)[C@@H]1CN(C(=O)c2ccc3[nH]nnc3c2)C[C@H]1c1ccccc1 | -123
57 | CC(=O)N[C@@H]1CN(C2CCN(c3cccc(C)c3C)CC2)C[C@H]1C(C)C | 57.7
58 | COc1cccc(OCCNCc2ccccc2)c1 | 34.7
59 | CCOCC(=O)NCC1CCN(Cc2ccsc2)CC1 | -90.6
60 | Cc1nc(C)n(C2CCCN(C(=O)COc3ccccc3)C2)n1 (centres undefined) | -30.7
61 | O=C(NCCCN1CCOCC1)c1nc(-c2ccc3cc[nH]c3c2)no1 | 20.5
62 | CCN(CC1CN(Cc2cccc(C#N)c2)CCO1)c1cccnn1 (centres undefined) | -83.6
63 | COc1ccc(S(=O)(=O)C2CCN(C(=O)c3cc(C)cs3)CC2)cc1 | -23.3
64 | CCN1CCC2(CC1)CN(C(=O)c1cccnc1)c1ccc(Cl)cc12 | 13.4
65 | c1cc(-c2cnccn2)cc(-c2ccn(CCN3CCCC3)n2)c1 | 69.1
66 | CC(=O)N1[C@H](CN(C)C)C[C@@H]2CN(C(=O)c3cccc(F)c3)CC[C@@H]21 | -116
67 | CCn1cc(CN2CCCC(c3[nH]ncc3-c3ccc(F)cc3)C2)cn1 (centres undefined) | 60.9
68 | Cc1ccc(CN2CCC3(CC2)CN(c2ccccc2)C(=O)CO3)o1 | -69
69 | Cc1nn(C)cc1-c1cc(C(F)(F)F)nn1CCC#N | -167
